In PubChem BioAssay (EPA / NIEHS) one finds outcome and AC50 data, which are given here for twelve compounds.

Active and inactive are the calls of the source. How the source made its calls: active means hit-call score of the fitted dose curve at least 0.9, where 1 is the maximum; inactive means score below 0.9.

Read-out in the assay: Tissue Factor, F3 (gene 2152)
Nature of the assay: BSK_LPS_TissueFactor: BioMAP Diversity Plus: LPS Assay for Tissue Factor Biomarker Activity (AID 2283084). As to conditions: primary human HUVEC with PBMC; actives raise or lower the signal. The essentials:
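Human umbilical vein endothelial cells co-cultured with peripheral blood mononuclear cells were dosed and stimulated with LPS. Cell-surface CD142 was quantified by ELISA at 24 h. Activity was fitted bidirectionally against DMSO baseline.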
Regarding `Clc1nc(Cl)nc(Nc2ccccc2Cl)n1`, the outcome was inactive.

Take `Cc1c(COC(=O)[C@@H]2[C@H](/C=C(\Cl)C(F)(F)F)C2(C)C)cccc1-c1ccccc1`: the outcome was inactive.

`Nc1c(Cl)c(Cl)nc(C(=O)O)c1Cl`: the outcome was inactive.

With `O=C(O)c1c(Cl)ccc2cc(Cl)cnc12`, the outcome was inactive.

For the compound `Cc1ccc(N=CN(C)C=Nc2ccc(C)cc2C)c(C)c1`, the concentration at half-maximal activity (AC50) (as a rule, the midpoint of the concentration-response curve, whichever way the signal moves) is 32.6 µM (active).

Turning to `Nc1cnn(-c2ccccc2)c(=O)c1Cl`, the result was inactive.

Regarding `Nc1c(Cl)c(F)nc(OCC(=O)O)c1Cl`, the AC50 was 5.36 µM (active).

Take `COc1cc(Cl)c(OC)cc1Cl`: the result was inactive.

For the compound `OC(c1ccc(Cl)cc1)(c1ccc(Cl)cc1)C(Cl)(Cl)Cl`, the AC50 is 20 µM (active).

For the compound `CC(C)C1(C)N=C(c2ncccc2C(=O)O)NC1=O` (configuration not stated), the outcome was inactive.

`CN/C(=N\[N+](=O)[O-])NCc1cnc(Cl)s1`: the outcome was inactive.

For `Cc1cnc(C2=NC(C)(C(C)C)C(=O)N2)c(C(=O)O)c1` (configuration not stated), the result was inactive.
